High-throughput results: PubChem, several laboratories
Rows were chosen to be rich in hits. Some 4.6% of all compounds tested hit in one or more screens of this group.
CF NFkB inh: inhibitors of PAF-induced NF-kB signaling, primary screen, cell-based, GFP fluorescence, uHTS; KKLEB NF-kB-GFP reporter, GFP fluorescence overnight; inhibition, % at 5 µM; 0.86% of 360,000 active; AID 588850, 2011;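 active means at least 50% inhibition at 5 µM, scaled per plate between neutral and stimulator controls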;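 further: PAF is a Pseudomonas aeruginosa culture filtrate used as stimulus; plate controls were PAF-stimulated DMSO wells for no effect and unstimulated DMSO wells for full effect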
ABHD5-PLIN5 inh: ABHD5-PLIN5 interaction inhibitors, primary screen, cell lysate, split luciferase complementation, luminescence. 0.78% of 360,000 active. inhibition, % at 4 µM. Split G. princeps luciferase complementation, 4 h. AID 602281, 2012;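 active means inhibition above the mean inhibition across every tested compound plus 3 SD, cut at about 22% in these data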;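 further: 0% = DMSO only wells and the 100% control is not disclosed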
KKLEB tox: cytotoxicity in KKLEB CF airway cells, primary screen, cytotoxicity control for CF NF-kB inhibitor project, cell-based, uHTS, fluorescence assay plates; AID 602141, 2011; KKLEB CF airway cells viability, ATPlite luminescence, overnight; stronger effect = lower value; cells stimulated with P. aeruginosa culture filtrate; activity change (cytotoxicity), % at 5 µM; 0.36% of 360,000 active;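 active means corrected activity change at or below -50% at 5 µM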
Mdm2 MdmX PPI: inhibitors of human Mdm2-MdmX association, primary screen, cell-based, luminescence, split luciferase, SaOS-2, uHTS. SaOS-2 split-luciferase Mdm2/MdmX complementation. inhibition, % at 8 µM. 3% of 330,000 active. AID 485346, 2010;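 active means inhibition of at least 50% at 8 µM in the primary screen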
HIF-2a inh: HIF-2a reporter inhibitors, primary screen, luminescence, 786-0 RCC cells; AID 624352, 2012; 0.72% of 360,000 active; inhibition, % at 18.8 µM; 786-0 RCC cells HIF-2a reporter, luciferase luminescence, overnight;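 active means inhibition of the luminescence signal of 40% or more relative to plate controls, in a single-dose primary screen at 18.75 µM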
Peg3 prom inh-1: Peg3 promoter-driven luciferase inhibitors, primary screen, cell-based, HeLa, luciferase luminescence; HeLa PEG-Prom luciferase reporter, overnight; inhibition, % at 20 µM; AID 588405, 2011; 1.7% of 360,000 active;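 active means inhibition of at least 50% at 20 µM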
Peg3 prom inh-2: Peg3 promoter reporter inhibitors, retest, confirmation, cell-based, HeLa, luciferase reporter, single concentration | shares compounds with Peg3 prom inh-1 | HeLa PEG-Prom luciferase reporter, luminescence, overnight | inhibition, % at 20 µM | 84% of 1,300 active | AID 602417, 2012;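 active means at 20 µM dose, 40% or more inhibition averaged across four replicates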
* marks the source's active call; other numbers are inactive results; nt = no result given.

SMILES | CF NFkB inh | ABHD5-PLIN5 inh | KKLEB tox | Mdm2 MdmX PPI | HIF-2a inh | Peg3 prom inh-1 | Peg3 prom inh-2
CC(C)C[C@@H](COCc1cccc(C(F)(F)F)c1)N1CCN(C(=O)c2ccc(C(F)(F)F)cc2)CCC1=O | nt | 2 | nt | nt | 6 | nt | nt
CCN(CC)CCN1CCN(c2cncc(-c3ccc4ccccc4c3)n2)CC1 | -8 | -2 | -12 | nt | -21 | 71* | 90*
CSc1ccc(CN(C)C(=O)C(Cc2ccccc2)NC(=O)c2ccccc2)cc1 (stereo not drawn) | 16 | 5 | -12 | 23 | 15 | 66* | 62*
CN(CC(=O)Nc1ccccc1Cl)C(=O)CSc1nnc(-c2ccco2)n1C | -12 | 3 | 18 | 1 | -1 | 10 | nt
CCCSc1ccc2nc(-c3ccccc3)cn2c1 | -10 | -3 | -70* | 20 | 69* | 77* | 69*
CCOC(=O)N1CCN(Cc2ccccc2Cl)CC1 | -5 | 0 | 2 | 2 | -5 | -5 | nt
COc1cccc(/C=C2\N=C(SC)SC2=O)c1OC | -3 | -3 | 2 | 9 | 7 | 15 | nt
CSc1nc(N)nc2c1ncn2CC(=O)NCCCN1CCCC1=O | 10 | 0 | 8 | 21 | 2 | 5 | nt
COC(=O)c1ccc(CNC(=O)Cn2cnc3c(NCc4ccccc4)ncnc32)cc1 | -14 | 1 | 3 | 27 | -4 | 63* | 47*
CN(Cc1ccccc1)C(=O)c1ccc(NC(=O)Cc2ccc(NC(=O)C3CCCN(C(=O)C4CC4)C3)cc2)cc1 (stereo not drawn) | 6 | -5 | 4 | nt | -11 | 0 | nt
CC(NS(=O)(=O)OCC(Cl)(Cl)Cl)c1ccc(C(C)(C)C)cc1 (stereo not drawn) | 28 | -9 | 0 | nt | 25 | 56* | 49*
CN(C)c1ccc(/C=N/NC(=O)c2nnn(-c3nonc3N)c2COc2ccc(F)cc2)cc1 | 0 | -4 | 8 | -10 | 14 | 87* | 51*
Cc1ccc(S(=O)(=O)CCC(=O)Nc2cc(C)on2)cc1 | 2 | 2 | 2 | nt | -2 | 2 | nt
Cc1cccc(NC(=O)c2oc3ccc(S(=O)(=O)N4CCOCC4)cc3c2C)c1C | 2 | 0 | -3 | 6 | 1 | 54* | 56*
CCC(C)Sc1ccc(-c2nc3ccccn3c2NCc2ccccc2)cc1OC (stereo not drawn) | 18 | 5 | -6 | 23 | -292 | 93* | 97*
O=C(COc1ccc(Cl)cc1Cl)Nc1ccccn1 | -3 | -2 | -92* | -9 | 81* | 92* | 87*
O=C(Nc1ccccc1SCC1CSc2nc3ccccc3c(=O)n21)c1ccccc1Cl (stereo not drawn) | 5 | 7 | -9 | -14 | 5 | 4 | nt
Cc1ccc(OCC(=O)c2cc(C)n(-c3ccccc3)c2C)c([N+](=O)[O-])n1 | 22 | -1 | 3 | 37 | 84* | 80* | 80*
CCCN1C/C(=C/c2cccc([N+](=O)[O-])c2)C(=O)/C(=C/c2cccc([N+](=O)[O-])c2)C1 | 95* | 14 | -88* | nt | 26 | 111* | 71*
CC1(Cc2ccc(Cl)c(Cl)c2)C(=O)Nc2ccc(S(=O)(=O)NC3CCCCC3)cc21 (stereo not drawn) | 30 | -12 | -8 | nt | 0 | 69* | 68*
COc1ccc(CNn2c(-c3cccc(C)c3)nc3ccccc3c2=O)cc1OC | -5 | 7 | -5 | 8 | -7 | 57* | 38
CN(C)c1ccc(NC(=S)c2ccccn2)cc1 | -11 | -7 | -55* | nt | 54* | 90* | 66*
COc1cccc(-c2cccc(-c3nc(C(=O)Nc4ccc(-c5ccccc5)cc4)cc4c3[C@H](CCO)N(S(=O)C(C)(C)C)C4)c2)c1 (stereo partly drawn) | -20 | 2 | -4 | nt | 0 | 78* | 37
CN(C)N(C(=O)c1cc(-c2cccs2)nn1-c1ccccc1)C1CCS(=O)(=O)C1 (stereo not drawn) | 10 | 3 | -5 | 13 | -3 | 17 | nt
COc1ccc(OC)c(CN2C(=O)c3ccccc3C2c2nnnn2-c2c(C)cccc2C)c1 (stereo not drawn) | nt | -7 | nt | nt | 11 | nt | nt
SMILES | CF NFkB inh | ABHD5-PLIN5 inh | KKLEB tox | Mdm2 MdmX PPI | HIF-2a inh | Peg3 prom inh-1 | Peg3 prom inh-2
CN(C)Cc1csc(NC(=O)Nc2ccccc2Oc2ccccc2)n1 | 49 | 9 | -8 | nt | -14 | 93* | 20
CCOc1ccc(/C=N/NC(=O)c2nnn(-c3nonc3N)c2COc2ccc(F)cc2)cc1 | -36 | -4 | 7 | 24 | 15 | 54* | 25
NS(=O)(=O)c1ccc(CCNC(=O)c2cc(-c3cccs3)nc3ccccc23)cc1 | -16 | 3 | 0 | -12 | -10 | 54* | 41*
COc1ccccc1NC(=O)Nc1nc(C(N)CCc2ccccc2)cs1 (stereo not drawn) | -3 | -2 | -10 | nt | 4 | 88* | 95*
CN(C)S(=O)(=O)c1cccc(NC(=O)C2CCCN(C(=O)c3ccc(Cl)cc3)C2)c1 (stereo not drawn) | -14 | 2 | 5 | nt | -11 | -1 | nt
O=C(NCc1ccc(F)cc1F)[C@@H]1CCCN1C(=O)[C@@H]1CCCN1C(=O)c1ccccc1 | nt | 6 | nt | nt | -4 | nt | nt
NS(=O)(=O)c1ccc(CCNc2nn3c(-c4ccc(F)c(Cl)c4)cnc3s2)cc1 | 42 | 13 | -12 | nt | 34 | 67* | 95*
COC(=O)C1CCN(C2CN(Cc3ccc([N+](=O)[O-])cc3)S(=O)(=O)C2)CC1 (stereo not drawn) | -24 | -3 | 9 | nt | -1 | -27 | nt
CC(C)CC(N)c1csc(NC(=O)Nc2ccccc2C(C)(C)C)n1 (stereo not drawn) | -12 | 5 | -12 | nt | -5 | 67* | 91*
CN(Cc1ccccc1)C(=O)c1ncn2c1c(=O)[nH]c1cccnc12 | 17 | 3 | -6 | nt | -14 | 5 | nt
Cc1ccc(S(=O)c2ccc([N+](=O)[O-])c3nonc23)cc1 (stereo not drawn) | -10 | 13 | -4 | nt | 0 | 51* | 98*
COC(=O)[C@@]1(Cc2ccccc2)[C@H]2C(=O)N(C)C(=O)[C@H]2[C@H]2CN=C(SCC(=O)c3ccccc3)N21 | 3 | -10 | 4 | 37 | -33 | -31 | nt
